The panel holds about 79,000 compounds, 15% with a hit somewhere; the sample as a whole holds those more often. Activity calls are given as the source filed them. No stated cut-off is given here; in the data, active means growth inhibition above about 70%; inactive means the rest.
How the values were obtained:
[1] = NCI Yeast Anticancer Drug Screen. Data for the rad50 strain (AID 155);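 further: 0% = growth of vehicle-only cultures of the same strain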; conditions: S. cerevisiae rad50 strain growth inhibition; at 50.0 µM; hits give high values
Method in brief: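 Readout: growth inhibition relative to vehicle-treated cultures. Compound exposure was carried out in a genetically defined yeast strain deficient in DNA damage repair.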

[2] = NCI Yeast Anticancer Drug Screen. Data for the mec2-1 strain (AID 157); conditions: S. cerevisiae mec2-1 strain, at 50.0 µM, hits give high values
Method in brief: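 Strain: mec2-1 (DNA repair/cell cycle alteration). Compound exposure, then growth measured; inhibition expressed relative to vehicle.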

[3] = NCI Yeast Anticancer Drug Screen. Data for the sgs1 mgt1 strain (AID 161);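 further: 0% = growth of cultures given vehicle only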; conditions: S. cerevisiae sgs1 mgt1 strain, at 50.0 µM, hits give high values
Method in brief: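 Mutant yeast exposed to compound; growth scored against vehicle-only wells.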

[4] = NCI Yeast Anticancer Drug Screen. Data for the cln2 rad14 strain (AID 165);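 further: 0% = growth equal to vehicle treated cultures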; conditions: S. cerevisiae cln2 rad14 strain, at 50.0 µM, hits give high values
Method in brief: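 Compounds are applied to the cln2 rad14 yeast strain, and growth is then compared with that of vehicle-treated cultures to give inhibition.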

[5] = NCI Yeast Anticancer Drug Screen. Data for the bub3 strain (AID 167); conditions: S. cerevisiae bub3 mutant strain, at 50.0 µM, hits give high values
Method in brief: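 Readout: yeast growth inhibition, expressed relative to vehicle-only wells. The test organism is a mutant strain from a panel with lesions in DNA repair or checkpoint genes.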

[6] = NCI Yeast Anticancer Drug Screen. Data for the mlh1 rad18 strain (AID 175); conditions: S. cerevisiae mlh1 rad18 strain growth inhibition; at 50.0 µM; hits give high values
Method in brief: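 Read-out is yeast growth inhibition, calculated against vehicle-only controls. The compound was applied to a strain engineered with DNA damage repair alterations.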

Measured: growth inhibition

CN(C)CC(O)CNC(=O)Nc1ccccc1 (centres undefined)
inactive: [1] 0.6% | [2] 14.2% | [3] 12.7% | [4] 0.35% | [5] -0.05% | [6] -42.8%

O=C1CCCC2OC2[C@H]2CCCCCC[C@@H]12 (some centres undefined)
inactive: [1] 2.5% | [2] 0.9% | [3] 4.8% | [4] 3.15% | [5] -2.35% | [6] 7.85%

C=CCNC(=O)c1ccccc1OCC(=O)O
inactive: [1] -12.7% | [2] -37.3% | [3] -8.75% | [4] -8.1% | [5] -29.1% | [6] 1.4%

C=C1CC[C@H]2C(C)=CC[C@@H]3[C@H](OC(=O)[C@H]3COC)[C@@H]12
inactive: [1] 3.6% | [2] -39% | [3] -11.5% | [4] 5.4% | [5] -18.6% | [6] -11.4%

O=c1c2ccccc2oc2cc([N+](=O)[O-])cc([N+](=O)[O-])c12
inactive: [1] -15.9% | [2] -16.2% | [3] -14.4% | [4] 38.4% | [5] 0.9% | [6] -60.6%

CCN(CC)CCSc1cc(C)c2ccc(N)nc2n1
inactive: [1] -5.65% | [2] -24% | [3] 6.6% | [4] 15.1% | [5] 8.6% | [6] -1.1%

Cc1ccc(-c2cc(O)c3nc4ccccc4n3c2)cc1
inactive: [1] -36.4% | [2] -10.1% | [3] -31.4% | [4] -22.9% | [5] -18.5% | [6] -24.1%

Cc1ccc(SC(F)(F)C(F)C(F)(F)F)cc1 (centres undefined)
inactive: [1] -4.65% | [2] -3.6% | [3] -7.75% | [4] 9.45% | [5] 7.9% | [6] -1.1%

O=C(O)C1CCCCN1/N=C/c1ccccc1 (centres undefined)
inactive: [1] 15.8% | [2] 6.8% | [3] -1.65% | [4] -13.6% | [5] -30.8% | [6] 21.9%

CC[CH2][Sn]([CH2]CC)([O]C(=O)Cc1ccc(F)cc1)[O][Sn]([CH2]CC)([CH2]CC)[O]C(=O)Cc1ccc(F)cc1
active: [1] 90.2% | [2] 89.4% | [3] 87.8% | [4] 82.8% | [5] 89.1% | [6] 83.6%

CC(/C=C1\N=C(c2ccccc2)OC1=O)=C\c1ccccc1
inactive: [1] -40% | [2] -22.1% | [3] -33.5% | [4] 9.2% | [5] -35.4% | [6] -28.9%

CN(C)c1ccc(/C=C(/C(=O)O)c2csc(-c3nc(/C(=C\c4ccc(N(C)C)cc4)C(=O)O)cs3)n2)cc1
inactive: [1] 34.8% | [2] 9.45% | [3] 10.2% | [4] -19.8% | [5] 13.2% | [6] 25.4%

OC1CCSc2ccccc21 (centres undefined)
inactive: [1] 28.6% | [2] 10.3% | [3] 23.9% | [4] 9.7% | [5] 23.6% | [6] 23.2%

CSC(=S)Nc1nc2ccc(C)cc2s1
inactive: [1] 21.4% | [2] 0.4% | [3] -2.95% | [4] -15% | [5] 11.3% | [6] -14.8%

Cc1cc(C)c(C(=O)Oc2ccc(C)c(CC(Cl)(Cl)Cl)c2)c(C)c1
inactive: [1] 32.8% | [2] 9% | [3] 4.85% | [4] 19.1% | [5] -0.2% | [6] 14.4%

CC(Br)C(=O)c1ccc2ncccc2c1 (centres undefined)
inactive: [1] 5.15% | [2] -24.8% | [3] -7.6% | [4] -1.45% | [5] 12.8% | [6] 12.8%

Nc1cccc(Oc2ccc([N+](=O)[O-])cc2)c1
inactive: [1] 16.9% | [2] 25% | [3] 28.3% | [4] 17.2% | [5] 32.5% | [6] 24.7%

CCOc1ccc(/C=C/c2ccc(OCC)cc2)cc1
inactive: [1] -4.65% | [2] -16.4% | [3] -8.9% | [4] -1.5% | [5] 8.55% | [6] -24.3%

NC(=O)c1ccccc1N1CCCCC1
inactive: [1] 16.7% | [2] -0.2% | [3] 36% | [4] 21.5% | [5] 32.5% | [6] 22.4%

O=C(c1ccccc1)N1C(=S)N=C(Nc2ccccc2)C1=Nc1ccccc1
inactive: [1] -15.8% | [2] -27.1% | [3] -9.8% | [4] -30.3% | [5] -20.9% | [6] -35.9%

COc1ccc2c(c1)C1(C)CCCC(C)(C=O)C1CC2 (centres undefined)
inactive: [1] 5.5% | [2] -2.75% | [3] -3.65% | [4] -1.25% | [5] 10.4% | [6] 4.75%

Cc1ccc(N2C3=C(CC4=C2CC(C)(C)CC4=O)C(=O)CC(C)(C)C3)cc1
inactive: [1] -29.6% | [2] -25.1% | [3] -21.1% | [4] -15.9% | [5] -33.8% | [6] -24.9%

CC(C)(C)[Si](C)(C)OCCCC#CCO
inactive: [1] 12.1% | [2] -5.3% | [3] -3.85% | [4] 14.4% | [5] -13.6% | [6] 24.3%

O=C(Nc1ccc(Cl)cc1)OCCSc1nc2ccccc2s1
inactive: [1] -6.05% | [2] -30.1% | [3] 21.5% | [4] 9.35% | [5] 4.55% | [6] -3.9%

CNC(=O)CCC(NC(=O)OC(C)(C)C)C(=O)NC(Cc1ccc(NC(=O)CCCCC(C)=O)cc1)C(=O)NCC(=O)NC (centres undefined)
inactive: [1] -18.3% | [2] 13.9% | [3] -0.25% | [4] 9.8% | [5] 3.75% | [6] -2.1%

CCOC(=O)C(=O)Nc1c(C)cccc1CC
inactive: [1] 0.15% | [2] -4.1% | [3] -5.05% | [4] -16.4% | [5] 6.2% | [6] -1.05%

Nc1nc(-c2cccc([N+](=O)[O-])c2)c(N=Nc2ccc(Br)cc2)s1
inactive: [1] 10.3% | [2] 12.4% | [3] 23.1% | [4] 15.8% | [5] -3.25% | [6] 5.95%

CCN(CC)CCCC(C)Nc1c2cc(OC)cc(C)c2nc2c(C)c(Cl)ccc12 (centres undefined)
inactive: [1] 21.6% | [2] 50.6% | [3] 13.8% | [4] 19.2% | [5] 4.35% | [6] 29.4%

COC1OC(COS(=O)(=O)c2ccc(C)cc2)C(OS(=O)(=O)c2ccc(C)cc2)C1OCc1ccccc1 (centres undefined)
inactive: [1] -2.35% | [2] 2.85% | [3] 3.9% | [4] -15.7% | [5] -0.65% | [6] -1.4%

CCCCCC(=O)OCCOC
inactive: [1] -3.4% | [2] -15.2% | [3] -8.45% | [4] -46% | [5] -38.1% | [6] -13.7%

CCCCCCn1cnc2c(=S)nc[nH]c21
inactive: [1] 24.6% | [2] 8.35% | [3] 10.8% | [4] 7.45% | [5] -0.65% | [6] 12.8%

CCCCCCCC(=O)NN
inactive: [1] -20.9% | [2] -27.6% | [3] -12.9% | [4] -4.7% | [5] -11.9% | [6] 10.3%

COc1cc(C2C(Cl)C(=O)N2NC(=O)c2ccc(NC(C)=O)cc2)cc(Br)c1O (centres undefined)
inactive: [1] -0.25% | [2] -14.8% | [3] -9.6% | [4] -24.9% | [5] -7.9% | [6] -30.9%

CC[n+]1ccccc1Br
inactive: [1] 19.2% | [2] 18.6% | [3] 10.1% | [4] -7.4% | [5] 6.05% | [6] 18.6%

O=c1oc2ccccc2cc1-n1nnc2cc([N+](=O)[O-])ccc21
inactive: [1] 39% | [2] 24.1% | [3] 25.8% | [4] -25.6% | [5] 12.8% | [6] 26.8%

Cc1ccccc1NC(=O)NC(Oc1ccccc1)(C(F)(F)F)C(F)(F)F
inactive: [1] -6.95% | [2] -21.8% | [3] -50.9% | [4] 15.6% | [5] -32.8% | [6] -29.1%

C/C=C(/C)C(=O)OC1CC(C)=CC(OC(=O)/C(C)=C\C)[C@]2(C)C1[C@](O)(C(C)C)C[C@H]2OC(C)=O (some centres undefined)
inactive: [1] 41% | [2] 20.6% | [3] 28.2% | [4] 30.2% | [5] 24.9% | [6] 49.4%

CCC[CH2][Sn]([C]#[C][Sn]([CH2]CCC)([CH2]CCC)[CH2]CCC)([CH2]CCC)[CH2]CCC
active: [1] 99.6% | [2] 98.8% | [3] 99.5% | [4] 99.2% | [5] 99.3% | [6] 99.4%

COc1cccc2c(SCC(=O)Nc3ccccc3-c3ccccc3NC(=O)CSc3c4ccccc4nc4c(OC)cccc34)c3ccccc3nc12
inactive: [1] -2.4% | [2] 3.35% | [3] -15.8% | [4] -36% | [5] -2% | [6] -28.8%

Source: PubChem BioAssay (NCI)
